Drawing on PubChem BioAssay (NCI), this text covers growth for eleven compounds.

Test systems include SK-MEL-2 melanoma; EKVX NSCLC; SN12C renal; UO-31 renal; TK-10 renal; ACHN renal; CAKI-1 renal; A498 renal; CCRF-CEM leukemia; MOLT-4 leukemia.
Test in all cases: NCI-60 one-dose screen, 48 h (100 = growth as untreated, 0 = no growth, -100 = all killed)
Holding throughout (details): 10 µM unless noted

This is part of a sample that, as a whole, favours compounds with a hit. Of some 83,000 tested, about 20% had one in any assay.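 Single-dose data. Exposure time 48 hours. Values below 10 considered active.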 A number with no mark means an inactive call. Activity calls are given as the source filed them.

Take `Clc1cc(Cl)cc(Nc2ccc3c(OCCCN4CCOCC4)cccc3n2)c1`: the growth was 87.8% with SK-MEL-2 melanoma; 62.2% in the assay with EKVX NSCLC; 76.1% with SN12C renal; 28.6% in the assay with UO-31 renal; 80.5% in the assay on TK-10 renal; 49.9% in the assay with ACHN renal. Further, the growth is 56.6% in the assay on CAKI-1 renal, 59.8% in the assay on A498 renal, 29.5% with CCRF-CEM leukemia and 22.5% in the assay with MOLT-4 leukemia.

Consider `C=C(C)[C@@H]1CC[C@]2(C)CC[C@]3(C)[C@H](CC[C@@H]4[C@@]5(C)CCCNC(C)(C)[C@@H]5CC[C@]43C)[C@@H]12`, for which the growth was 119% in the assay with SK-MEL-2 melanoma; 103% with EKVX NSCLC; 82.1% in the assay with SN12C renal; 88.2% in the assay with UO-31 renal; 142% in the assay on TK-10 renal; 95.5% in the assay on ACHN renal. For the same compound, the growth in the assay on CAKI-1 renal is 75.3%; in the assay with A498 renal, 79.7%; in the assay with CCRF-CEM leukemia it was 52%; in the assay with MOLT-4 leukemia, 46.6%.

In the case of `O=C(Nc1ccc(/C=C2\SC(=O)N(Cc3ccc(OC(F)(F)F)cc3)C2=O)cc1)c1ccc(Cl)c([N+](=O)[O-])c1`, the growth is 92.6% in the assay with SK-MEL-2 melanoma; 91.1% in the assay with EKVX NSCLC; 81.6% with SN12C renal; 67.9% in the assay with UO-31 renal; 98.5% with TK-10 renal; 89.3% with ACHN renal. Moreover, the growth in the assay on CAKI-1 renal was 85.7%; in the assay on A498 renal it was 82.2%; in the assay with CCRF-CEM leukemia, 77%; with MOLT-4 leukemia it was 78.4%.

Turning to `C=C(C)[C@@H]1CC[C@]2(C(=O)O)CC[C@]3(C)[C@H](CC[C@@H]4[C@@]5(C)C/C(=C/c6ccc(OC)cc6)C(=O)C(C)(C)[C@@H]5CC[C@]43C)[C@@H]12`, the growth was 38.1% with SK-MEL-2 melanoma; 9.53% (active) in the assay with EKVX NSCLC; 18% in the assay on SN12C renal; 12.6% with UO-31 renal; 24.5% with TK-10 renal; 19.6% in the assay on ACHN renal. Further, the growth is 23.8% in the assay on CAKI-1 renal, 49.6% in the assay with A498 renal, 24% with CCRF-CEM leukemia and 15.3% in the assay on MOLT-4 leukemia.

In the case of `O=C(O)/C(=C/c1ccc(O)cc1)c1ccccc1`, the growth in the assay on SK-MEL-2 melanoma is 105%; in the assay on EKVX NSCLC, 105%; with SN12C renal, 96.9%; in the assay with UO-31 renal, 68.9%; in the assay with TK-10 renal, 98.3%; in the assay with ACHN renal, 101%. In addition, the growth in the assay on CAKI-1 renal was 104%; in the assay on A498 renal it was 93.2%; in the assay on CCRF-CEM leukemia, 94.5%; in the assay with MOLT-4 leukemia, 97.5%.

Take `CC(=O)OC[C@]12CC[C@@H](/C(C)=N/O)[C@@H]1[C@H]1CC[C@@H]3[C@@]4(C)CCCNC(C)(C)[C@@H]4CC[C@@]3(C)[C@]1(C)CC2`: the growth in the assay on SK-MEL-2 melanoma was 94.5%; in the assay with EKVX NSCLC, 84.6%; in the assay with SN12C renal it was 75.3%; in the assay with UO-31 renal, 61.2%; in the assay on TK-10 renal it was 82.4%; in the assay on ACHN renal, 88%. The growth in the assay on CAKI-1 renal is 36.7%; in the assay on A498 renal, 59.3%; in the assay with CCRF-CEM leukemia, 52.1%; in the assay with MOLT-4 leukemia, 35.6%.

Take `COc1cccc(-c2nn(-c3ccccc3)cc2-c2ccnc(NCCCNS(=O)(=O)c3cccc(F)c3)c2)c1`: the growth in the assay with SK-MEL-2 melanoma was 4% (active); in the assay on EKVX NSCLC it was 45.1%; with SN12C renal it was 32.3%; with UO-31 renal it was 9.64% (active); with TK-10 renal it was 36.9%; in the assay on ACHN renal, 19.4%. The growth with CAKI-1 renal was 32.4%; in the assay with A498 renal, 30.4%; in the assay with CCRF-CEM leukemia it was 11.4%; in the assay on MOLT-4 leukemia, -3.37% (active).

Consider `NCCNc1nc(-c2ccccc2)nc2nc(-c3ccccc3)oc12`, for which the growth with SK-MEL-2 melanoma is 107%; in the assay with EKVX NSCLC, 102%; in the assay on SN12C renal, 80.6%; with UO-31 renal it was 69.6%; in the assay with TK-10 renal, 119%; with ACHN renal, 79%. Besides, the growth with CAKI-1 renal was 73.9%; with A498 renal it was 90%; in the assay on CCRF-CEM leukemia, 91.5%; in the assay on MOLT-4 leukemia, 73.6%.

As to `COc1cccc(-c2nn(-c3ccccc3)cc2-c2ccnc(NCCNS(=O)(=O)c3cccc(F)c3)c2)c1`, the growth with SK-MEL-2 melanoma was 16.2%; in the assay on EKVX NSCLC it was 44.6%; with SN12C renal it was 33.8%; in the assay with UO-31 renal it was 15.7%; in the assay with TK-10 renal it was 36.7%; with ACHN renal, 21.7%. The growth in the assay with CAKI-1 renal is 35.9%; in the assay on A498 renal it was 47.7%; in the assay with CCRF-CEM leukemia, 12.3%; in the assay on MOLT-4 leukemia, 4.55% (active).

Take `COc1cccc(-c2nn(-c3ccccc3)cc2-c2ccnc(NCCCNS(=O)(=O)c3ccc(C(F)(F)F)cc3)c2)c1`: the growth was 19.3% in the assay on SK-MEL-2 melanoma; 46.5% in the assay on EKVX NSCLC; 23% in the assay on SN12C renal; 11.3% with UO-31 renal; 42.1% with TK-10 renal; 22.4% in the assay on ACHN renal. Besides, the growth is 27.2% with CAKI-1 renal, 20.3% with A498 renal, 16.8% with CCRF-CEM leukemia and -0.667% (active) in the assay on MOLT-4 leukemia.

Turning to `COC(=O)[C@]12CC[C@@H](C)[C@H](C)[C@@H]1C1=CC[C@@H]3[C@@]4(C)C(c5ncon5)=C[C@@](C)(CO)C4=CC[C@@]3(C)[C@]1(C)CC2`, the growth in the assay with SK-MEL-2 melanoma is -51% (active); in the assay on EKVX NSCLC, -76.5% (active); in the assay with SN12C renal it was -14.4% (active); in the assay with UO-31 renal it was -93.5% (active); in the assay with TK-10 renal it was 1.76% (active); in the assay with ACHN renal it was -89.4% (active). The growth with CAKI-1 renal is 20.6%; in the assay with A498 renal it was -36.4% (active); with CCRF-CEM leukemia, -52.5% (active); in the assay on MOLT-4 leukemia, -42.8% (active).
